Laboratory results reported in PubChem BioAssay (NCATS).
Records with an inconclusive call do not appear. Calls of active or inactive are those of the source. Unless noted, calls come from the whole dose curve.

What was measured:
[1] = NFAT Signaling Pathway (AID 444; active = well fitted curve in either direction with a large enough effect, not every such curve was filed as active;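 note: carbachol stimulus at about its EC50 of 1 µM final; % is set by controls: 0 for no effect and ±100 for the full control effect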); settings: Jurkat NFAT-bla M1, carbachol, beta-lactamase ratio, 5 h; at 17.2 µM (top of the series)
Summary of the method: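 Jurkat cells carrying an NFAT-driven β-lactamase reporter and co-transfected muscarinic M1 receptor were treated with compound plus carbachol (1 uM final, an EC50 level) for 5 h at 37 °C. CCF4 loading followed for 1 h at RT; 460/530 nm ratio gave %activity.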

[2] = target: Mitogen-activated protein kinase 10 (Mus musculus) (UniProt Q61831); assay: JNK3 AlphaScreen Assay (AID 530; active = well fitted curve in either direction with a large enough effect, not every such curve was filed as active;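 note: kinase came from lysate of stimulated human HepG2 cells; signal reports phosphorylation of biotinylated GST-cJun 1-79 at Ser73 with 10 µM ATP; % is set by controls: 0 for no effect and ±100 for the full control effect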)
Summary of the method: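 Phosphorylation of biotinylated GST-cJun(1-79) at Ser73 is measured by AlphaScreen proximity luminescence. Enzyme is JNK3 in HepG2 lysates activated with interleukin-1beta and tumor necrosis factor alpha; ATP is 10 uM final.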

[3] = qHTS Assay for Lipid Storage Modulators (AID 1519); settings: Drosophila S3 cells, BODIPY lipid droplet/cell ratio, laser cytometry, cells loaded with oleic acid; for activity change, negative = inhibition: % is set by controls: 0 for no effect and ±100 for the full control effect
Summary of the method: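 Cells seeded at 5,000 per well were treated with compounds over a concentration series and loaded with oleic acid (400 uM, as added). Lipid droplet fluorescence (488 nm excitation, 500-530 nm channel) was read by laser-scanning cytometry and normalized to 20 uM Triacsin C.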

[4] = target: Cytochrome P450 1A2 (Homo sapiens) (UniProt P05177); assay: p450-cyp1a2 (AID 410); note: potency is the fitted concentration of half-maximal effect;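 for activity change, negative = inhibition: -100% = full effect of reference inhibitor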
Sequence of Cytochrome P450 1A2 (Homo sapiens) (P05177 whole entry, looked up): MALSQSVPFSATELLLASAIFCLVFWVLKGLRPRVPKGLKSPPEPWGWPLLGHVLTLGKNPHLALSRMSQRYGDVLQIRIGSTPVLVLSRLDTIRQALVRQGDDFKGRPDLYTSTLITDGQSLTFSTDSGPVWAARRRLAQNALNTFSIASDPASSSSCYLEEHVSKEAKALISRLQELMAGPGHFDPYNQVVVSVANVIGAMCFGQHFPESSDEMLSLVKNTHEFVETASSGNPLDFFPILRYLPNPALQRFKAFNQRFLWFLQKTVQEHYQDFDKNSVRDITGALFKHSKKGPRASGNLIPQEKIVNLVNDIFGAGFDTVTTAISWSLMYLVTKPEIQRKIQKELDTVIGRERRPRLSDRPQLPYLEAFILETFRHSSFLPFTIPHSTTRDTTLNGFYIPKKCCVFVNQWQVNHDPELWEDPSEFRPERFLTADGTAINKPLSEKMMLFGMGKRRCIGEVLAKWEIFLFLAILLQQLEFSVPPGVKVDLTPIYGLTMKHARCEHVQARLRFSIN
Summary of the method: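 Luminescent demethylation readout: Luciferin-ME (100uM, equal to Km) turned over by 20nM CYP1A2 for 60 min at room temperature after NADPH regeneration addition, following 10 min compound preincubation. Normalization used 57 uM furafylline as full inhibition.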

[5] = target: Glucocorticoid receptor (Homo sapiens) (UniProt P04150); assay: GR-GFP Redistribution (AID 450;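 active = compounds whose dose series gives a full or clear partial fitted curve of increased nuclear translocation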; note: potency is the fitted concentration of half-maximal effect); settings: U2OS GR-GFP nuclear translocation, laser cytometry, 2 h
Sequence of Glucocorticoid receptor (Homo sapiens) (P04150 whole entry, looked up, the tested form may be a part): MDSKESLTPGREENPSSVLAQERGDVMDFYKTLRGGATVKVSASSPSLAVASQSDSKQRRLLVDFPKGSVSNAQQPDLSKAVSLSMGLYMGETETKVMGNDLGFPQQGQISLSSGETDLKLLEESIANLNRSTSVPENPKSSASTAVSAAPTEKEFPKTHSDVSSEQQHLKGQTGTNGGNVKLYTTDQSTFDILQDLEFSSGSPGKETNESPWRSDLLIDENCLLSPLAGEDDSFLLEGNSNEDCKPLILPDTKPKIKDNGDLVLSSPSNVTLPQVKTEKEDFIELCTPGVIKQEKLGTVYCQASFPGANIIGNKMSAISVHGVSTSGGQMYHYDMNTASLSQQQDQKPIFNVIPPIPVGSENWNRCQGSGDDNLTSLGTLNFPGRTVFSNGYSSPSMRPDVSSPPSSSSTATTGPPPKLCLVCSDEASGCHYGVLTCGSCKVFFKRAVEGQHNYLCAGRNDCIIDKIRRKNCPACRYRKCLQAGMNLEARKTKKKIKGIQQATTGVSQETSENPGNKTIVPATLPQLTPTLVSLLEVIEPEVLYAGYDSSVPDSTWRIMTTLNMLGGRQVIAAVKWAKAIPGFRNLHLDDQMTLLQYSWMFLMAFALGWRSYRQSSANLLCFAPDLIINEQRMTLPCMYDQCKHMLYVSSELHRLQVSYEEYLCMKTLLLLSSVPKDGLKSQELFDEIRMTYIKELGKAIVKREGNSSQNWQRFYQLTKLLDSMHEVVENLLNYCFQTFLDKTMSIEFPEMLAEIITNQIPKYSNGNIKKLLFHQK

[6] = target: Glucocorticoid receptor (Homo sapiens) (UniProt P04150); assay: GR-EFC Redistribution (AID 451); settings: CHO-K1 GR-EFC translocation, beta-gal luminescence, 2 h; note: potency is the fitted concentration of half-maximal effect
Summary of the method: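 CHO-K1 cells stably expressing nuclear-localized β-gal enzyme acceptor and GR fused C-terminally to the enzyme donor fragment; ligand-driven nuclear translocation restores β-gal by complementation. Compounds titrated up to 46 uM final, 2 h at 37 °C; luminescence read.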

[7] = target: 3',5'-cyclic-AMP phosphodiesterase 4B (Homo sapiens) (UniProt Q07343); assay: qHTS Assay for Inhibitors of PDE-IV (AID 607; active = well fitted activation curve with a large enough effect in the main read-out, with a control signal flat, not every such curve was filed as active; note: % of control where 0% means no effect)
Sequence of 3',5'-cyclic-AMP phosphodiesterase 4B (Homo sapiens) (Q07343 whole entry, looked up): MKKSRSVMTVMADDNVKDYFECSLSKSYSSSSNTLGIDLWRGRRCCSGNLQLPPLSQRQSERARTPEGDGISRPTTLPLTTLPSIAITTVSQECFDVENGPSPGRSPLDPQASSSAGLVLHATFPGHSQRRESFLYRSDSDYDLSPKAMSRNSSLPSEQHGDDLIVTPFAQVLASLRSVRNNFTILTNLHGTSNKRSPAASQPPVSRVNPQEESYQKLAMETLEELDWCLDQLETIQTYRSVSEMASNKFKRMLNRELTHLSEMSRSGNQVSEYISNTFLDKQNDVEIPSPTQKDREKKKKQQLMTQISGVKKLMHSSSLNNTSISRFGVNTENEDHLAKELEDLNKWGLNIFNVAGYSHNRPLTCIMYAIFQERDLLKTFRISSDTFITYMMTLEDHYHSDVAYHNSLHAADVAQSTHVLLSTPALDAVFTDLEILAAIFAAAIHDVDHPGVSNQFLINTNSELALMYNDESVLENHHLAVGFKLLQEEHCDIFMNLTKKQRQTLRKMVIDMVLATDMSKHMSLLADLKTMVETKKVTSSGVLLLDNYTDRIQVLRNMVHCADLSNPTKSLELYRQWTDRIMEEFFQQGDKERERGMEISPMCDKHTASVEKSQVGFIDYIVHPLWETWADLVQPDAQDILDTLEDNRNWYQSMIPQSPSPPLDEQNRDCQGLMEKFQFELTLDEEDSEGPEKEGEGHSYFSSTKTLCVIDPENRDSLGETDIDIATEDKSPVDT
Summary of the method: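 The readout is membrane depolarisation from a cAMP-sensing CNG channel, detected with a potential dye at ex 535/em 590. Cells were HEK293-derived (endogenous PDE-IV) at 1000 cells/well, titrated up to 22.9 uM final.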

[8] = target: Cytochrome P450 3A4 (Homo sapiens) (UniProt P08684); assay: qHTS Assay for Inhibitors and Substrates of Cytochrome P450 3A4 (AID 884; active = well fitted curve in the direction sought with a large enough effect; an effect the other way counts as inactive or inconclusive; note: % is set by controls: 0 for no effect and ±100 for the full control effect; nearly all actives have a fitted effect of over 50% in size)
Sequence of Cytochrome P450 3A4 (Homo sapiens) (P08684 whole entry, looked up): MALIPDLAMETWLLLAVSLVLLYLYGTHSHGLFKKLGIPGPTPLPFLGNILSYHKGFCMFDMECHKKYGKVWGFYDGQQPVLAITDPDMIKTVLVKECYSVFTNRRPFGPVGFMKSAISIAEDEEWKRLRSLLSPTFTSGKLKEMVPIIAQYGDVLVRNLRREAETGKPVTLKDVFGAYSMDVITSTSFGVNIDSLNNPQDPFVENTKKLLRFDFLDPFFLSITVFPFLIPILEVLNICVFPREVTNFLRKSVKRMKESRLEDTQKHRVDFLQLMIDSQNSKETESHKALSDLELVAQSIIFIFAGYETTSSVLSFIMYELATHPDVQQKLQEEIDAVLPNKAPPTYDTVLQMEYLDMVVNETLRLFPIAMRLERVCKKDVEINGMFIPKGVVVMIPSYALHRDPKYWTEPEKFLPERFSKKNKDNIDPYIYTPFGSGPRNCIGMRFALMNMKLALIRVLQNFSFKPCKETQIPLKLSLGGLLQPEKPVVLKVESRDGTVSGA
Summary of the method: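 Luminescent readout of luciferin produced by CYP3A4 (20 nM) dealkylation of Luciferin-PPXE, 25 uM (its KM). NADPH-driven reaction ran 60 min at RT after 10 min compound preincubation; data scaled to 57 uM ketoconazole as 100% inhibition.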

[9] = target: Ubiquitin carboxyl-terminal hydrolase 1 (Homo sapiens) (UniProt O94782); assay: Inhibitors of USP1/UAF1: Pilot qHTS (AID 504865; active = well fitted curve in the direction sought with a large enough effect; an effect the other way counts as inactive or inconclusive;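 note: rhodamine fluorescence freed from ubiquitin-rhodamine substrate followed over time; top concentration of the series differs between compounds; % is set by controls: 0 for no effect and ±100 for the full control effect; nearly all actives have a fitted effect of over 35% in size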)
Sequence of Ubiquitin carboxyl-terminal hydrolase 1 (Homo sapiens) (O94782 whole entry, looked up): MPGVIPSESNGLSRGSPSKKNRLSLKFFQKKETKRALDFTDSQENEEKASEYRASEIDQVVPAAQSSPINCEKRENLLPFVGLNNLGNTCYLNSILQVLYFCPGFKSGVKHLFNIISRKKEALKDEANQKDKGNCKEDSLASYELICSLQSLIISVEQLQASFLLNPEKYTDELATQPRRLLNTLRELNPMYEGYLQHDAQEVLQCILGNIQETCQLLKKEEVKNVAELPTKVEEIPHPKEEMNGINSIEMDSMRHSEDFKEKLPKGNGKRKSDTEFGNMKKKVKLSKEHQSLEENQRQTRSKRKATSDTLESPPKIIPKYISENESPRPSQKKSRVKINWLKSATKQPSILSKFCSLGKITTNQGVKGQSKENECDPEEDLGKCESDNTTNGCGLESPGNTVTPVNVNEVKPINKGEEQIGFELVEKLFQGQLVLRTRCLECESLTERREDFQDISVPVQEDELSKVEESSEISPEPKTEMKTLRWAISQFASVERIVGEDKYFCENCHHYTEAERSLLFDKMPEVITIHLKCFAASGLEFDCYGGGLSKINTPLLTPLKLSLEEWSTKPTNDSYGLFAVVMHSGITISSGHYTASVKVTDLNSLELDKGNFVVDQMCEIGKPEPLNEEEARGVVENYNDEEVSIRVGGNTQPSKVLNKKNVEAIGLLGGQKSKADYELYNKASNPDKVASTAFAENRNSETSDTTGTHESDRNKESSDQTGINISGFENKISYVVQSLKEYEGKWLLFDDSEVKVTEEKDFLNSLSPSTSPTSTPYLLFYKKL
Summary of the method: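 USP1/UAF1 complex at 1 nM preincubated 15 min at room temperature with compound, then Ub-Rho substrate added at 150 nM final. Fluorescence (480/540 nm) read kinetically in 50 mM HEPES pH 7.8, 0.5 mM EDTA, 1 mM TCEP, 0.1 mg/ml BSA, 0.01% Tween-20.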

[10] = measured here: cell count channel max response
[11] = measured here: lipid channel max response

Structure (SMILES) | activity change, negative = inhibition [1] | outcome [2] | activity change, negative = inhibition ([3]; at 25.7 µM (top of the series)) | max response [3, 10] [%] | max response [3, 11] [%] | Potency [4] | Potency [5] | Potency [6] | Potency [7] | Potency [8] | activity change, negative = inhibition ([3]; at 57.5 µM (top of the series)) | Potency [9]
C[C@@H]1O[C@H](O[C@H]2C[C@@H](O)[C@@]3(CO)[C@H]4[C@@H](O)C[C@]5(C)[C@@H](C6=CC(=O)OC6)CC[C@]5(O)[C@H]4CC[C@]3(O)C2)[C@@H](O)[C@H](O)[C@@H]1O | -76.3% (active) | inactive | -0.396% (inactive) | -4.59 | -4.25 |  |  |  |  |  |  | 
c1cncc([C@H]2CCCCN2)c1 |  | inactive |  | 18.4 | 19.6 | 0.1 µM (active) | > 46 µM (inactive) | > 46 µM (inactive) | inactive | inactive | 0.698% (inactive) | 
CN1[C@@H]2CC[C@H]1CC(O)C2 (stereo not given in full) | -15.4% (inactive) | inactive | -5.91% (inactive) | -19.1 | -25.1 | inactive |  |  | inactive |  |  | inactive
COc1cc2c(c(OC)c1OC)-c1ccc(O)c(=O)cc1[C@@H](NC(C)=O)CC2 |  | inactive |  | 16.1 | 20.6 | inactive | > 46 µM (inactive) | > 46 µM (inactive) |  | inactive | 3.54% (inactive) | 
